High-throughput results from PubChem BioAssay.
Shown are actives, neighbours in structure and some others; about 19% of the full set was active somewhere.
IL-1B inflam inh: qHTS for Inhibitors of Inflammasome Signaling: IL-1-beta AlphaLISA Primary Screen. activity change, % at 57.5 µM. actives 4.7% (n = 360,000). THP-1 LPS/ATP IL-1B secretion, AlphaLISA, 16 h; active compounds read low; in the data active = activity change below about -50%; inconclusive = mostly about -30% to -49%
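THP-1 cells pretreated 1 hr with compounds (up to 57.5 uM final), then stimulated with LPS (250 ng/mL final) plus ATP (1.25 mM final); secreted IL-1B measured by AlphaLISA after 16 hr, decreased signal indicating inhibition.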
HT1080-NT tox: qHTS for induction of synthetic lethality in tumor cells producing 2HG: qHTS for the HT-1080-NT fibrosarcoma cell line | AID 686970, 2013 | actives 1.6% (n = 360,000) | HT-1080-NT fibrosarcoma viability, CellTiter-Glo ATP luminescence, 48 h | Potency, µM (series often up to 46.1 µM), without a hit: top-dose activity, negative = less viability, most hits filed as cytotoxic;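 also: NT is the 2HG producing partner of a matched IDH1 knockdown line; potency is read from the fitted curve at half-maximal effect; 0% = DMSO-treated cells and -100% = media-only wells without cells; nearly all actives have a fitted effect of over 55% in size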
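Compounds were tested in concentration-response format on HT-1080-NT cells for 48 hours at 37 degrees C. Cell viability came from CellTiter-Glo luminescence; curves were classified by r2, response magnitude and activity.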
DT40 TDP1 CPT: qHTS for Inhibitors of human tyrosyl-DNA phosphodiesterase 1 (TDP1): qHTS in cells in presence of CPT. chicken DT40 Tdp1-/-;hTDP1 cells + 20 nM CPT, ATP luminescence, 48 h. Potency, µM (highest dose often 46.2 µM), without a hit: at the highest dose activity change, negative = growth inhibition, most hits filed as inhibitors. actives 12% (n = 420,000); also: potency is read from the fitted curve at half-maximal effect; nearly all actives have a fitted effect of over 55% in size
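Cell growth measured by CellTiter-Glo luminescence after a minimum 48 h, 37 C compound exposure with 20 nM CPT in Tdp1-knockout DT40 cells stably expressing hTDP1, seeded 400/well; qHTS titration format.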
HT1080 IDH1KD tx: qHTS for induction of synthetic lethality in tumor cells producing 2HG: qHTS for the HT-1080-IDH1KD cell line; HT-1080 IDH1 knockdown viability, ATP luminescence, 48 h; Potency, µM (series often up to 46.1 µM), without a hit: at the highest dose activity, negative = toxicity, usual class: cytotoxic; actives 2% (n = 360,000); AID 686971, 2013;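 also: potency is read from the fitted curve at half-maximal effect; 0% = DMSO wells and -100% = cell-free medium wells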
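Cytotoxicity counter-line: IDH1KD HT-1080, 48 h, CellTiter-Glo. Curves classed by r2, magnitude and activity.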
TDP1 cell noCPT: qHTS for Inhibitors of human tyrosyl-DNA phosphodiesterase 1 (TDP1): qHTS in cells in absence of CPT; Potency, µM (top dose mostly 46.2 µM), inactives show at the top dose activity change, negative = growth inhibition, most hits filed as inhibitors; DT40 Tdp1-/- hTDP1 cells, no CPT, ATP luminescence, 48 h; actives 15% (n = 420,000); also: potency is read from the fitted curve at half-maximal effect; nearly all actives have a fitted effect of over 55% in size
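Readout: luminescence from CellTiter-Glo after 30 min in the dark at RT. Cells: DT40 Tdp1-/- with stable hTDP1, 400/well. Exposure: compounds alone, ≥48 hr, 37 °C.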
Active calls of the source: *; u = inconclusive; x = no result shown; [ ] = another dose, or the depositor's remark. Unless noted, calls follow the shape of the dose curve; as a rule, active = well fitted curve in the direction sought with a large enough effect; inconclusive = small, poorly fitted or top-dose-only effect, or another doubt; inactive = no such curve, though single readings can be large; an effect the other way counts as inactive or inconclusive. Unless noted, % is scaled to controls: 0 for no effect and ±100 for the full control effect.

SMILES	IL-1B inflam inh	HT1080-NT tox	DT40 TDP1 CPT	HT1080 IDH1KD tx	TDP1 cell noCPT
COc1cc(/C=C(\C#N)c2nc3ccccc3[nH]2)cc(Cl)c1OCc1ccccc1Cl	x	x	7.3µM*	x	18µM*
Cn1nc(-c2ccc(C(=O)N3CCN(Cc4ccccc4)CC3)cc2)c2ccccc2c1=O	6	-9%	23µM*	-9%	18µM*
COc1cc(S(=O)(=O)NCCOC23CC4CC(CC(C4)C2)C3)c(OC)cc1Cl	-55*	9%	15µM*	6%	10µM*
COC(=O)C1=C(C)N(Cc2ccccc2)C(=NCCc2ccccn2)N[C@H]1c1cccc(F)c1	-55*	-12%	16µM*	0%	u
COc1ccc(N2CCN(CCCNC(=O)c3cc4sccc4n3C)CC2)cc1	u	u	-27%	u	u
CN(C)c1ccc(C=C(C#N)C(=O)c2ccccc2)cc1Br	-16	6%	-1%	9%	-2%
CSc1nnc(CCNC(=O)c2ccccc2C(F)(F)F)n1-c1ccc(F)cc1	x	x	18%[9.04 µM]	x	-7%
Cc1ccc(/C=C/C(=O)NCC2COc3ccccc3O2)o1 (stereo not given)	-53*	-1%	16µM*	-4%	16µM*
COc1ccc(NC(=O)c2csc(Cc3ccc(Cl)cc3)n2)cc1	-4	2%	6%	0%	-4%
CC(=O)Nc1cc(-c2cccc(C(=O)NCCN(C)C)c2)cn2c(-c3ccccc3)cnc12	-53*	u	u	16µM*	u
COc1ccc(-n2c(SC)nc3sc4c(c3c2=O)CCN(C)C4)cc1	-7	1%	u	9%	12µM*
CCOc1ccc(-c2c(C)n([O-])c3c([n+]2=O)CCCCC3)cc1	26	1%	-11%	12%	9%
Cc1cnc(-c2nc3ccccc3n2C(C(=O)NC(C)(C)C)c2ccncc2)cn1 (stereo not given)	1	-20%	-13%	-16%	-16%
C/C(=N\NC(=O)c1cccc2ccccc12)c1ccccn1	-107*	u	1.2µM*	u	1.5µM*
CC(C)(C)c1ccc(C(=O)NCCc2csc3nc(-c4ccccc4F)nn23)cc1	x	x	21µM*	x	u
O=C1c2cc(Br)ccc2N(Cc2ccc(Br)cc2)S(=O)(=O)C1c1cc(Cl)c(Cl)cc1[N+](=O)[O-] (stereo not given)	24	-13%	-27%	-2%	u
Cc1ccc(S(=O)(=O)N2CCCCC2CCNC(=O)C(=O)NCc2ccccc2)cc1 (stereo not given)	-1	7.3µM*	3.3µM*	6.5µM*	2.9µM*
Cc1cc(-c2ccccc2)nc(Nc2nc3c(C)cccc3c(=O)[nH]2)n1	3	10%	u	6%	u
NC(=O)c1sc2nnc(-c3ccccc3)c(-c3ccccc3)c2c1N	-15	2%	u	-6%	15µM*
CCCCCCCNC(=O)C1(CC2CC(c3ccc(Cl)cc3)=NO2)CCN(C(=O)C2CCCC2)CC1 (stereo not given)	1	0%	u	5%	u
Cc1cc(NC(=O)CSCC(=O)N2CCN(c3cccc(C)c3C)CC2)no1	18	4%	u	2%	-28%
CCOc1ccc2[nH]c(SCC(=O)OC)c([N+](=O)[O-])c2c1	21	0%	6.5µM*	-7%	4.6µM*
OCC1(Cc2ccc(Cl)cc2)CCN(CC2CC=CCC2)CC1 (stereo not given)	-62*	-14%	29µM*	u	u
CCOC(=O)/C=C/C(=O)Nc1ccc(S(=O)(=O)N2CCc3ccccc32)cc1	u	-8%	23µM*	-10%	15µM*
Cc1nc2c(Cl)cccc2c2c1CC(CBr)O2 (stereo not given)	24	-8%	15µM*	-9%	u
SMILES	IL-1B inflam inh	HT1080-NT tox	DT40 TDP1 CPT	HT1080 IDH1KD tx	TDP1 cell noCPT
COc1ccc(C(N)c2csc(Nc3ccc(S(C)(=O)=O)cc3)n2)cc1 (stereo not given)	-25	-17%	23µM*	-8%	u
O=C(CCNc1cccc(F)c1)c1cccc([N+](=O)[O-])c1	-86*	u	5.8µM*	u	4.1µM*
Cc1ccc(S(=O)(=O)NCc2ccccc2)cc1C(=O)NCC(=O)Nc1c(C)cccc1C	0	-4%	u	-22%	21µM*
O=C(NCC1CCN(Cc2cccc(Cl)c2)CC1)Nc1ccc(Cl)cc1	-61*	u	u	u	u
COC(=O)c1ccc(NC(=O)Cn2ccn3nc(-c4ccc(OC)cc4)cc3c2=O)cc1	x	x	-3%	x	-1%
CCC(C)c1ccc(S(=O)(=O)N2CCN(C(=O)CN3C(=O)NC(C)(C4CC4)C3=O)CC2)cc1 (stereo not given)	-1	1%	-28%	2%	-27%
COc1ccc(NC(=O)Nc2ccc(F)cc2F)cc1	-22	16%	9.2µM*	18%	5.8µM*
COc1ccc(N2CCc3c(C)nc4c(OC)cccc4c32)cc1	-96*	3.7µM*	4.6µM*	3.3µM*	2.9µM*
CC(C)[C@H](CO)Nc1nc(Nc2ccc(Cl)c(C(=O)O)c2)c2ncn(C(C)C)c2n1	8	-2%	1%	0%	-4%
CC(C)(C)c1ccccc1NC(=O)Nc1nc(C(N)c2ccccc2Cl)cs1 (stereo not given)	25	u	u	u	u
O=C(COC(=O)c1cc(S(=O)(=O)N2CCOCC2)c(Cl)cc1Cl)NCc1ccco1	-80*	-12%	11%	-8%	1%
COc1cc(NC(=O)c2ccccc2)c(OC)cc1NC(=O)CN1C(=O)N(C)C2(CCCCC2)C1=O	13	6%	u	0%	-13%
O=C(NCC(O)CN1CCOCC1)c1ccc([N+](=O)[O-])cc1 (stereo not given)	10	13%	2%	15%	21%
CCOc1ccc(NC(=O)CC2C(=O)N(c3ccccc3)C(=O)N2Cc2ccccn2)cc1 (stereo not given)	10	7%	-22%	-5%	-27%
CCCc1nc(SCC(=O)c2ccc(OC)cc2)c2ccccc2n1	-90*	-13%	u	0%	u
CCOC(=O)c1[nH]c(C)c(C(=O)Nc2ccccc2C)c1C	-5	5.8µM*	1.6µM*	2.3µM*	1.5µM*
